A number with no mark means an inactive call. Inconclusive results are not listed. Calls of active or inactive are those of the source. Unless noted, calls come from the whole dose curve; as a rule, active = well fitted curve in the direction sought with a large enough effect in the repeat runs; inconclusive = weak or mixed curves; inactive = no such curve, though single readings can be large; an effect the other way counts as inactive or inconclusive.

The source of these data is PubChem BioAssay (Tox21).

A short description of test [1]: qHTS assay for small molecule agonists of the p53 signaling pathway (AID 651631; calls by dose curve; note: nearly all actives have a fitted effect of over 15% in size). The method, boiled down: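 p53RE-bla HCT-116 cells; compounds 16 h, 37 °C; LiveBLAzer B/G FRET substrate 2 h RT; fluorescence intensity read-out, qHTS format.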
A short description of test [2]: qHTS assay for small molecules that induce genotoxicity in human embryonic kidney cells expressing luciferase-tagged ATAD5 (AID 651632). Note: nearly all actives have a fitted effect of over 15% in size. The method, boiled down:
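Quantitative HTS in HEK293T expressing luciferase-tagged ATAD5, whose levels rise upon DNA damage. Exposure ran 16 hr at 37C and 5% CO2, with luminescence read 30 min after Amplite addition at room temperature.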

Test [3] can be described thus: qHTS assay for small molecules that induce genotoxicity in human embryonic kidney cells expressing luciferase-tagged ATAD5 - cell viability (AID 651634; calls by dose curve; note: nearly all actives have a fitted effect of over 25% in size). The essentials: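 After 15.5 hr incubation with compound at 37C, 5% CO2, HEK293T ATAD5-luciferase cells received CellTiter-Fluor reagent; fluorescence intensity was quantified following 30 min at 37C.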
The nature of test [4]: qHTS assay for small molecule disruptors of the mitochondrial membrane potential - cell viability (AID 720634; calls by dose curve;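 note: human HepG2 liver cancer cells; series mostly up to about 83 µM; nearly all actives have a fitted effect of over 20% in size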). The method, boiled down: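 ATP-based luminescent viability readout (CellTiter-Glo, 30 min, room temperature) in HepG2 cells multiplexed with the m-MPI membrane potential dye; compound exposure lasted 1 hr at 37 C.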
A short description of test [5]: qHTS assay for small molecule disruptors of the mitochondrial membrane potential (AID 720635). Note: potency is the fitted concentration of half-maximal effect. The essentials:
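Mitochondrial membrane potential tracked with Mito-MPS dye, red aggregates (ex 540/em 590 nm) against green monomers (ex 490/em 535 nm). Compound treatment 1 hr at 37C, dye 30 min in HepG2.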

Test [6] in a line: qHTS assay to test for compound auto fluorescence at 590 nm (red) in HepG2 cells (AID 720674). The essentials: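 1 hr compound incubation on HepG2 cells, 37 C, 5% CO2; plate read ex 540 nm / em 590 nm; intensities reported as Rose Bengal sodium equivalents.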
The nature of test [7]: qHTS assay to test for compound auto fluorescence at 535 nm (green) in HepG2 cells (AID 720675).
A short description of test [8]: qHTS assay to test for compound auto fluorescence at 460 nm (blue) in HEK293 cells (AID 720678). The essentials:
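Intrinsic compound fluorescence is recorded in live HEK293 cultures after overnight incubation at 37C, 5% CO2, using excitation 405 nm and emission 460 nm. Values are referenced to triamterene.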

Test [9] is described as follows: qHTS assay to test for compound auto fluorescence at 590 nm (red) in HEK293 cells (AID 720679). The essentials:
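Red autofluorescence, HEK293 cells: 2,000 cells/well; attach 4-5 hr 37C; add 23 nL cpd or DMSO; incubate o/n 37C 5% CO2; read Ex540/Em590; Rose Bengal sodium reference.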

Test [10] in a line: qHTS assay for small molecule agonists of the p53 signaling pathway - cell viability (AID 651633; calls by dose curve;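 note: p53RE-bla HCT reporter cells with a stable beta-lactamase p53 reporter; series mostly up to about 83 µM; nearly all actives have a fitted effect of over 30% in size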). The essentials: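 Viability counter-read: CellTiter-Glo luminescence (30 min, room temperature) in the same p53RE-bla plates. These plates had been exposed to compounds for 16 h at 37 C.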
% is set by controls: 0 for no effect and ±100 for the full control effect.

As to `CC(C)(C)NC[C@H](O)COc1cccc2c1CCCC2=O`, the result in test [1], in [2] and in [4] was inactive. Besides, the Potency entry in test [3] and in test [5] was “inactive” each time. In [6], the fluorescence, relative to Rose Bengal is -0.105% [at 18.6 µM]. Further, in test [7], the fluorescence, % of fluorescein control is 0.0562% [at 18.6 µM]. Besides, the fluorescence, % of triamterene in test [8] is 0.103% [at 18.6 µM]. In addition, the fluorescence, % of fluorescent control in test [9] was 0.133% [at 18.6 µM].
With `CC(C)OC(=O)OCOP(=O)(CO[C@H](C)Cn1cnc2c(N)ncnc21)OCOC(=O)OC(C)C`, the call in test [1], in [2], in test [10], in [4], in [6] and in test [7] was inactive. Also, in test [8], the call was inactive. The Potency entry in [5] was “inactive”.
`CN1CCOC(c2ccccc2)c2ccccc2C1` (stereo not given): the compound was classed as inactive in test [1], in test [2], in [10] and in test [4]. Also, the Potency result in test [3] is “inactive”. Besides, the fluorescence, % of fluorescein control in [7] was 0.0561% [at 18.6 µM]. The fluorescence, % of triamterene in test [8] was -0.11% [at 18.6 µM]. Further, in test [9], the fluorescence, % of fluorescent control was 0.0791% [at 18.6 µM].
Regarding `c1ccc(-c2nn[nH]n2)cc1`, the call in [1], in [2], in [10], in test [4], in test [7] and in test [8] was inactive. For the same compound, the call in test [9] was inactive. Besides, in test [5], the Potency entry was “inactive”.
Take `NCc1ccc(S(N)(=O)=O)cc1`: the compound was classed as inactive in test [1], in [2], in test [10] and in test [4]. Besides, the Potency entry in [5] is “inactive”. Also, in test [7], the fluorescence, % of fluorescein control is -0.119% [at 18.6 µM]. In test [8], the fluorescence, % of triamterene is 0.204% [at 18.6 µM]. Besides, in test [9], the fluorescence, % of fluorescent control was -0.0605% [at 18.6 µM].
Regarding `C=CCSSCCC`, the result in [1], in [2], in [10], in [6], in [7] and in test [8] was inactive. For the same compound, the Potency entry in test [3] and in test [5] was “inactive” throughout.
As to `CC1OCCC1=O` (stereo not given), the compound was classed as inactive in test [1], in test [2], in test [10], in test [6], in test [7] and in test [8]. The call in test [9] was inactive. Moreover, the Potency entry in test [3] and in [5] was “inactive” in each case.
As to `CC1=C(C(=O)O)N2C(=O)[C@@H](NC(=O)[C@H](N)c3ccccc3)[C@H]2SC1`, the result in test [1], in test [2], in test [10], in test [4], in [6] and in test [7] was inactive. Further, the outcome in test [8] and in test [9] was inactive.
For `CC(=O)OCC(=O)Nc1cc(C#N)cc(NC(=O)COC(C)=O)c1Cl`, the result in [1], in [2], in test [10], in test [7] and in test [9] was inactive. Further, the Potency result in test [3] and in test [5] was “inactive” throughout.
Regarding `CN(C)CC/C=C1/c2ccccc2COc2ccc(CC(=O)O)cc21`, the compound was called inactive in test [1], in test [2], in [10], in [6], in test [7] and in test [8]. Also, in test [9], the outcome was inactive. Also, the Potency entry in test [3] was “inactive”.
Turning to `Cn1nnc2c(C(N)=O)ncn2c1=O`, the outcome in test [1], in [2], in test [10], in [6], in [7] and in test [8] was inactive. Moreover, in test [9], the compound was classed as inactive. Also, the Potency result in [5] was “inactive”.
Consider `Cn1c(=O)c2[nH]c(Br)nc2n(C)c1=O`, for which the compound was classed as inactive in test [1], in test [2], in test [10], in [4], in test [7] and in [8]. Moreover, the call in test [9] was inactive.
Take `CC1(C)Oc2ccc(C#N)cc2[C@@H](N2CCCC2=O)[C@@H]1O`: the call in test [1], in test [2], in test [6], in test [7], in test [8] and in test [9] was inactive. For the same compound, the Potency result in test [3] and in [5] was “inactive” throughout.
Take `CCCCCCCCCCCCCCC(=O)NC(CO)CCCCCCCCCCCCCC` (stereo not given): the outcome in test [1], in test [2], in test [4], in test [7], in test [8] and in test [9] was inactive. The Potency entry in test [3] was “inactive”.
As to `CC/C=C\CCOC(=O)c1ccccc1O`, the result in [1], in test [2], in test [10], in test [4], in test [7] and in test [8] was inactive. In addition, the Potency entry in [3] is “inactive”.
For the compound `CSc1cnccn1`, the call in [1], in test [2], in [6], in test [7] and in [8] was inactive. The Potency entry in test [3] and in test [5] was “inactive” each time.
For the compound `CNCCS(=O)(=O)O`, the result in [2], in test [10], in test [4], in test [6], in test [7] and in test [8] was inactive. The Potency entry in [3] and in [5] was “inactive” each time.
`Cc1ccc2c(c1)C(=O)c1ccccc1C2=O`: the outcome in test [1], in test [10], in test [7], in [8] and in test [9] was inactive. Also, the Potency entry in test [3] was “inactive”. In addition, the Potency in test [5] was 6.09 µM (active).
Take `CCC[C@@H]1C[C@@H](C(=O)N[C@@H]([C@H]2O[C@H](SC)[C@H](O)[C@@H](O)[C@H]2O)[C@@H](C)O)N(C)C1`: the call in test [1], in test [10], in test [4], in test [6], in test [7] and in test [8] was inactive. For the same compound, the result in test [9] was inactive.
For the compound `OCC1(CO)COCOC1`, the call in test [1], in [10], in test [6], in test [7], in test [8] and in test [9] was inactive.
In the case of `CC(S)C(C)S` (stereo not given), the compound was called inactive in test [2], in test [10], in [4], in test [6] and in test [7]. Besides, the Potency entry in test [3] and in [5] was “inactive” each time.
As for `O=C(Cl)c1ccccc1[N+](=O)[O-]`, the call in [1], in test [6], in test [7], in test [8] and in test [9] was inactive. Further, the Potency entry in test [3] and in test [5] was “inactive” in each case.
As for `O=C[O][Al]([O]C=O)[O]C=O`, the outcome in test [1], in test [4], in test [7], in test [8] and in test [9] was inactive.
For `C=CC/C=C/C`, the compound was classed as inactive in test [1], in test [10], in test [4], in [6], in test [7] and in [8]. Also, in test [9], the compound was called inactive. Also, in test [3], the Potency result was “inactive”.
Turning to `CC12CCC(C1)C(C)(C)C2O` (stereo not given), the outcome in [2], in test [10], in test [4], in [6], in test [7] and in test [8] was inactive. Besides, the result in test [9] was inactive. For the same compound, the Potency result in test [3] and in test [5] was “inactive” in each case.
In the case of `O=C1CCCCO1`, the result in [1], in test [10], in [7], in [8] and in test [9] was inactive.
On to `c1ccc(B(c2ccccc2)c2ccccc2)cc1`, for which the compound was classed as inactive in [1], in test [10], in test [6], in test [7] and in test [8]. Also, the Potency result in [3] was “inactive”. Moreover, the Potency in test [5] was 61.1 µM (active).
Consider `N[C@@H](CSCCCO)C(=O)O`, for which the call in [1], in [10], in test [6], in test [7], in [8] and in test [9] was inactive. The Potency result in test [5] was “inactive”.
With `c1ccc2c(CC3=NCCN3)cccc2c1`, the compound was classed as inactive in test [1], in test [4], in test [6], in test [7], in test [8] and in [9]. The Potency result in test [3] and in test [5] was “inactive” each time.
For the compound `COC(C)(OC)OC`, the compound was classed as inactive in test [1], in test [2], in [4], in test [6], in [7] and in [8]. For the same compound, the compound was called inactive in test [9].
For `O=S(=O)(O)c1ccc2c(N=Nc3ccc(S(=O)(=O)O)c4ccccc34)c(O)c(S(=O)(=O)O)cc2c1`, the result in [1], in test [10], in [4], in test [6] and in test [7] was inactive.
As for `C=C(C)c1cccc(C(C)(C)N=C=O)c1`, the call in test [1], in [10], in [4], in test [6], in test [7] and in test [8] was inactive. In addition, the Potency result in test [3] is “inactive”.
